“And” between values parts separate entries of the source, which are not always exact repeats. Equal values may be shown once. Inconclusive results are not listed. The source made the active and inactive calls. Unless noted, calls come from the whole dose curve; as a rule, active = well fitted curve in the direction sought with a large enough effect; inconclusive = small, poorly fitted or top-dose-only effect, or another doubt; inactive = no such curve, though single readings can be large; an effect the other way counts as inactive or inconclusive.
Tests used:
[1] = target: Arylsulfatase A (Homo sapiens) (UniProt P15289); test: qHTS screen for enhancers of Arylsulfatase A (ASA1): LOPAC Validation Assay (AID 720538)
Sequence of Arylsulfatase A (Homo sapiens) (P15289 whole entry, looked up): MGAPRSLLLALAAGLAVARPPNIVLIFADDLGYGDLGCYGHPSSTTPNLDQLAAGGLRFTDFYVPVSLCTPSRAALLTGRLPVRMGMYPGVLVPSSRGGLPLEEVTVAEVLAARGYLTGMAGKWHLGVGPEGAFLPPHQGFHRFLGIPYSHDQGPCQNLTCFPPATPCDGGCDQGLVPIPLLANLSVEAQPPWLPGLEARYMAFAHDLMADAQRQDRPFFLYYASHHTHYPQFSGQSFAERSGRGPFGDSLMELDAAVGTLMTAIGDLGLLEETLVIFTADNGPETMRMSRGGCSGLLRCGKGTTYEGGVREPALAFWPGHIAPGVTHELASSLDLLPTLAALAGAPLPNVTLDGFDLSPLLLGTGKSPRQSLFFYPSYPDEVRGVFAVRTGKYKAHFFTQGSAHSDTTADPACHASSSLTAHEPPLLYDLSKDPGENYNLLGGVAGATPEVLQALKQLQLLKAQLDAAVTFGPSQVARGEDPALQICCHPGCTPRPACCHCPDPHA
Procedure, shortened: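 First, ASA-I179S fibroblasts from an MLD patient adhered for 6 hrs. Next, compounds were added for 48h. Then pNCS substrate (0.5mM final) with lysis buffer reacted 14h at room temperature before NaOH stop and fluorescence measurement.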

[2] = qHTS for compounds that reverse cellular toxicity of Amyloid beta (A-beta) peptide in yeast: LOPAC Validation Assay (AID 720559);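 note: plate controls were DMSO for no effect and equimolar ferric chloride plus clioquinol rescue for full effect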
Procedure, shortened: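 Activity is expressed relative to DMSO and an equimolar ferric chloride/clioquinol mix. Compounds were pinned into medium with A-beta-expressing yeast, grown 48 hr at 30 C, then read by absorbance at 600 nm.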

[3] = qHTS for Activators of Parkin Expression: LOPAC Validation Assay (NLuc Reporter) (AID 720572)
Procedure, shortened: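 Compound effects on Parkin promoter activity were measured as NanoLuc luminescence after 24 h at 37 C. The neuronal reporter line also carried FLuc, which was read first. LOPAC compounds were tested at 7 concentrations, with normalization to DMSO (0%) and positive control (100%).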

[4] = qHTS for Activators of Parkin Expression: LOPAC Validation Assay (FLuc Reporter) (AID 720573)
Procedure, shortened: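 A neuronal cell line harbouring FLuc and NLuc reporters behind the Parkin promoter was exposed to compounds for 24 h. Firefly luciferase signal, measured after 10 min with detection reagent, was scaled to DMSO and positive-control wells.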

[5] = qHTS assay for small molecule agonists of the antioxidant response element (ARE) signaling pathway measured by Nrf2-dependant transcriptional activity (AID 720636; active = well fitted curve in the direction sought with a large enough effect in the repeat runs; an effect the other way counts as inactive or inconclusive;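 note: HepG2 cells with an ARE-driven luciferase reporter; % of control where 0% means no effect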)
Procedure, shortened: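 Reporter gene assay, HepG2 ARE-luc: 16 hr compound, 37 C, 5% CO2; read-out luciferase luminescence.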

[6] = qHTS assay for small molecule agonists of the antioxidant response element (ARE) signaling pathway measured by Nrf2-dependant transcriptional activity - cell viability counter screen (AID 720653; active = well fitted curve in the direction sought with a large enough effect in the repeat runs; an effect the other way counts as inactive or inconclusive; note: % is set by controls: 0 for no effect and ±100 for the full control effect); conditions: ARE-bla HepG2 viability, CellTiter-Glo ATP luminescence, 16 h; max response: hits give low values
Procedure, shortened: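 Cytotoxicity counter screen: intracellular ATP quantified by CellTiter-Glo luminescence in the same ARE-bla HepG2 plates, after 16 h compound exposure and a 2 h beta-lactamase substrate step.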

[7] = target: Hexokinase-4 (Homo sapiens) + Glucokinase regulatory protein (Homo sapiens) (UniProt P35557+Q14397); test: qHTS assay for inhibitors of recombinant human GCK-GKRP interaction: Diaphorase-coupled assay (AID 743205)
Sequence of Hexokinase-4 (Homo sapiens) + Glucokinase regulatory protein (Homo sapiens) (P35557 whole entry, looked up): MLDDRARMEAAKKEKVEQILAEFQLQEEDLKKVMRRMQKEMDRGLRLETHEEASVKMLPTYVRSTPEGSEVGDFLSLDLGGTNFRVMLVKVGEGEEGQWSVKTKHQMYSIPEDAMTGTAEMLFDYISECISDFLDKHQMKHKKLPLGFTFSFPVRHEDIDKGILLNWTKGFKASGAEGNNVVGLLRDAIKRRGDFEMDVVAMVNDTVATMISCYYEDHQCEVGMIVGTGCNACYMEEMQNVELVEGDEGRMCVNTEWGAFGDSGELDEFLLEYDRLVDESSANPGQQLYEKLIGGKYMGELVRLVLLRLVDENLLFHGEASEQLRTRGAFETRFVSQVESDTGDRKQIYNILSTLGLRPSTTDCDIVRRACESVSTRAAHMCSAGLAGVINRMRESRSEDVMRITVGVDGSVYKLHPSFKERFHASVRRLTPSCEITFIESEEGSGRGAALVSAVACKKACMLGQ
Sequence of Hexokinase-4 (Homo sapiens) + Glucokinase regulatory protein (Homo sapiens) (Q14397 whole entry, looked up): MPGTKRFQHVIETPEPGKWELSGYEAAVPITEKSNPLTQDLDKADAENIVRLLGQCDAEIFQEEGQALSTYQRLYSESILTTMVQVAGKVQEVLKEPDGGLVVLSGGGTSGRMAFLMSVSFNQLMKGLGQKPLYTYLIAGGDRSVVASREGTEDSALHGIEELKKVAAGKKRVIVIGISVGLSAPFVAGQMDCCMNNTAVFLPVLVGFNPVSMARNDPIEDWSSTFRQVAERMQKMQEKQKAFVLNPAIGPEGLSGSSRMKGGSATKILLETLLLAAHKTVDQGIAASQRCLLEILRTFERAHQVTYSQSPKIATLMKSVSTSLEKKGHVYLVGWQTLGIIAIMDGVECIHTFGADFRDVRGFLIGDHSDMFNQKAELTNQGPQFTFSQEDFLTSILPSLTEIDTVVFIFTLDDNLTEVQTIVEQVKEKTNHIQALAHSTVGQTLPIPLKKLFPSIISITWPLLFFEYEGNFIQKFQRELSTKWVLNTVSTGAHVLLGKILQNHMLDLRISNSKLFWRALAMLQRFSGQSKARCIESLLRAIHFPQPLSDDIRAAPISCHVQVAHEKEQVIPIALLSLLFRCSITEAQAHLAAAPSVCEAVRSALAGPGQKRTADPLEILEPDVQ
Procedure, shortened: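 Inhibitors of the GCK–GKRP complex relieve GKRP suppression of GCK, detected through a G6PDH–diaphorase cascade reducing resazurin. Human GST-GCK and FLAG-GKRP are used at 10 nM with 5 mM glucose and 0.4 mM ATP.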

CC#C[C@]1(O)CC[C@H]2[C@@H]3CCC4=CC(=O)CCC4=C3[C@@H](c3ccc(N(C)C)cc3)C[C@@]21C
inactive: Potency [1] | outcome [2] | outcome [3] | Potency [4] | outcome [5] | max response [6] -29.2%

CN1CCN(C2=Nc3cc(Cl)ccc3Nc3ccccc32)CC1
inactive: Potency [1] | outcome [2] | outcome [3] | Potency [4]

O=C1N(c2ccccc2)c2ccccc2C1(Cc1ccncc1)Cc1ccncc1
inactive: Potency [1] | outcome [2] | outcome [3] | Potency [4]

CN1CCC(=C2c3ccccc3C=Cc3ccccc32)CC1
inactive: Potency [1] | outcome [2] | outcome [3] | Potency [4]

CC12CC3CC(C)(C1)CC(N)(C3)C2
inactive: Potency [1] | outcome [2] | outcome [3] | Potency [4]

Cc1cc(C(C)(C)C)cc(C)c1CC1=NCCN1
inactive: Potency [1] | outcome [2] | outcome [3] | Potency [4]

COc1cc2c(c(OC)c1OC)-c1ccc(OC)c(=O)cc1[C@@H](NC(C)=O)CC2
inactive: Potency [1] | outcome [2] | outcome [3] | Potency [4] | outcome [5] | max response [6] -19.8% and 13.5% and -10.8%

NCCCCCC(=O)O
inactive: Potency [1] | outcome [2] | outcome [3] | Potency [4]

Cn1cnc2c1c(=O)[nH]c(=O)n2C
inactive: Potency [1] | outcome [2] | outcome [3] | Potency [4] | outcome [5] | max response [6] 4.98% | Potency [7]

CS(=O)(=O)Nc1ccc([N+](=O)[O-])cc1Oc1ccccc1
inactive: Potency [1] | outcome [2] | outcome [3] | Potency [4] | Potency [7]

CCOC(=O)C(C)(C)Oc1ccc(Cl)cc1
inactive: Potency [1] | outcome [2] | outcome [3] | Potency [4] | outcome [5] | max response [6] -4.42%

NC(CO)C(=O)NNCc1ccc(O)c(O)c1O (stereo unspecified)
inactive: Potency [1] | outcome [2] | outcome [3] | Potency [4] | Potency [7]

CC(C)(Oc1ccc(C2CC2(Cl)Cl)cc1)C(=O)O (stereo unspecified)
inactive: Potency [1] | outcome [2] | outcome [3] | Potency [4] | outcome [5] | max response [6] 10.6% | Potency [7]

O=C1Cc2cc(CCN3CCN(c4nsc5ccccc45)CC3)c(Cl)cc2N1
inactive: Potency [1] | outcome [2] | outcome [3] | Potency [4] | Potency [7]

COc1cc2nc(N3CCN(C(=O)c4ccco4)CC3)nc(N)c2cc1OC
inactive: Potency [1] | outcome [2] | outcome [3] | Potency [4] | Potency [7]

Nc1nnc(-c2cccc(Cl)c2Cl)c(N)n1
inactive: Potency [1] | outcome [2] | outcome [3] | Potency [4] | Potency [7]

CN(C)CCC=C1c2ccccc2C=Cc2ccccc21
inactive: Potency [1] | outcome [2] | outcome [3] | Potency [4] | Potency [7]

Cc1ccc(C(=O)Nc2ccc(S(=O)(=O)O)c3cc(S(=O)(=O)O)cc(S(=O)(=O)O)c23)cc1NC(=O)c1cccc(NC(=O)Nc2cccc(C(=O)Nc3cc(C(=O)Nc4ccc(S(=O)(=O)O)c5cc(S(=O)(=O)O)cc(S(=O)(=O)O)c45)ccc3C)c2)c1
inactive: Potency [1] | outcome [2] | outcome [3] | Potency [4]

CC(C)C(=O)Nc1ccc([N+](=O)[O-])c(C(F)(F)F)c1
inactive: Potency [1] | outcome [2] | outcome [3] | Potency [4] | outcome [5] | max response [6] -4.94% and -9.28% | Potency [7]

O=C(CCCN1CCC(O)(c2ccc(Cl)cc2)CC1)c1ccc(F)cc1
inactive: Potency [1] | outcome [2] | outcome [3] | Potency [4] | outcome [5] | max response [6] -9.04%

CC(C)Cc1ccc(C(C)C(=O)O)cc1 (stereo unspecified)
inactive: Potency [1] | outcome [2] | outcome [3] | Potency [4] | outcome [5] | max response [6] 3.8%

CCOC(=O)c1ncn2c1CN(C)C(=O)c1cc(F)ccc1-2
inactive: outcome [2] | outcome [3] | Potency [4]

CN(C)C(=O)C(CCN1CCC(O)(c2ccc(Cl)cc2)CC1)(c1ccccc1)c1ccccc1
inactive: outcome [2] | outcome [3] | Potency [4]

CC[N+](CC)(CC)CCOc1cccc(OCC[N+](CC)(CC)CC)c1OCC[N+](CC)(CC)CC
inactive: outcome [2] | outcome [3] | Potency [4]

CC(COc1ccccc1)N(CCCl)Cc1ccccc1 (stereo unspecified)
inactive: outcome [5] | Potency [7]

C[C@](N)(Cc1ccc(O)c(O)c1)C(=O)O
inactive: outcome [2] | outcome [3] | Potency [4] | outcome [5] | max response [6] -0.408% | Potency [7]

O=C(Nc1ccc([N+](=O)[O-])cc1Cl)c1cc(Cl)ccc1O
inactive: Potency [1] | outcome [5]

COc1cc2nc(N3CCN(C(=O)C4COc5ccccc5O4)CC3)nc(N)c2cc1OC (stereo unspecified)
inactive: Potency [1] | outcome [2] | outcome [3] | Potency [4] | Potency [7]

CN1C(C(=O)Nc2ccccn2)=C(O)c2ccccc2S1(=O)=O
inactive: Potency [1] | outcome [2] | Potency [4]

Source: PubChem BioAssay (NCATS)
